IDE exosite inh – displaces the probe from the exo-site of human IDE | P14735 | purified IDE, FL-6b probe fluorescence polarization; stronger effect = lower value | z-score at 20 µM | hit rate 6.3% among 17,000;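 active = z-score of -3 or lower, meaning strong loss of probe binding signal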;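 also: His-tagged human IDE residues 42-1019 made in E. coli with 30 nM FL-6b probe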
Target sequence (P14735 42-1019 limits assumed): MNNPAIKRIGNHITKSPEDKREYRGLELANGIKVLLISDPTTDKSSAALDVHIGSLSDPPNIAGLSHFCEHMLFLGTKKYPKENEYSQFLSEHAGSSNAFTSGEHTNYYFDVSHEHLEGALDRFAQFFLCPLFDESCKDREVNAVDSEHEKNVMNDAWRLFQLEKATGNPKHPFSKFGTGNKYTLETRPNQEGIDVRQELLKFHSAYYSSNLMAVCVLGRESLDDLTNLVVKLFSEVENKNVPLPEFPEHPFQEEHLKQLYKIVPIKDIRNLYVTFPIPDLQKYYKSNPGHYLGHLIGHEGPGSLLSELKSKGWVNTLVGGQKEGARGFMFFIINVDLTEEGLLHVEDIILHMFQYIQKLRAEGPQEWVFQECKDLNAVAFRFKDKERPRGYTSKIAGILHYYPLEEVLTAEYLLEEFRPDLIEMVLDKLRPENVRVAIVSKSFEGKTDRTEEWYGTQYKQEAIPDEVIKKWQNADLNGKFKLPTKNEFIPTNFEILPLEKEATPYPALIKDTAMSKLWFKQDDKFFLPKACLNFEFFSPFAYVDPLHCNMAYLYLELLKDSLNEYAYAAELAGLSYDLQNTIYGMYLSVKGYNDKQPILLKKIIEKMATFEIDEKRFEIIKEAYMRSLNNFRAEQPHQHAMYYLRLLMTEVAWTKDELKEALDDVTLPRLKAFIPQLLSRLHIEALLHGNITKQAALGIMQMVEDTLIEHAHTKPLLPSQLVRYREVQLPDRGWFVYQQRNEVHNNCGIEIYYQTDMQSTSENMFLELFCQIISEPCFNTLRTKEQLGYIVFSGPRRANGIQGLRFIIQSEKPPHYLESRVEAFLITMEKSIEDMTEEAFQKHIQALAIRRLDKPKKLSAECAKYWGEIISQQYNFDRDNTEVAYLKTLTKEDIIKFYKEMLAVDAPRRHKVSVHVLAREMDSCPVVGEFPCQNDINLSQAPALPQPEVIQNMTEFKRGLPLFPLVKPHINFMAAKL
* = called active by the depositor; ! = not active in a repeat. The sample as a whole holds a higher share of hits than the screen did.

SMILES | IDE exosite inh
CN(C)C(=O)c1cc2c(c(-c3cccc(C4=CCCCC4)c3)n1)[C@H](CCO)N(S(C)(=O)=O)C2 | 1.2
COc1cccc(-c2ccc([C@H]3[C@H]4CN(C(=O)C5CCOCC5)CC(=O)N4[C@H]3CO)cc2)c1 | -0.85
Cc1ccc(-c2ccc([C@@H]3[C@@H](CO)N4C(=O)CN(C(=O)c5cccnc5)C[C@@H]34)cc2)cc1 | -3.6*
CC(C)NC(=O)N1CCCCN2[C@H](C1)[C@H](c1ccc(Br)cc1)[C@@H]2CO | 1.6
COc1cccc(-c2ccc([C@H]3[C@H]4CN(C(=O)c5ccncc5)CC(=O)N4[C@H]3CO)cc2)c1 | 1.6
C[C@@H]1CCCCO[C@H](CN(C)C(=O)Nc2ccc(C(F)(F)F)cc2)[C@H](C)CN([C@@H](C)CO)C(=O)c2cc(NS(=O)(=O)c3cn(C)cn3)ccc2O1 | 0.41
COc1cccc(-c2ccc([C@H]3[C@@H](CO)N4C(=O)CN(C(=O)c5ccncc5)C[C@@H]34)cc2)c1 | -8.6*
Cc1ccc(S(=O)(=O)N(C)C[C@H]2OCCCC[C@H](C)Oc3ccc(NC(=O)c4ccncc4)cc3C(=O)N([C@@H](C)CO)C[C@@H]2C)cc1 | 1.1
Cc1cccc(S(=O)(=O)N2[C@@H]3CNC[C@H]2C3c2ccc(-c3cccnc3)cc2)c1 (some centres not stated) | -0.5
COc1ccc2c3c([nH]c2c1)[C@@H](CO)N(Cc1ccccc1F)CC31CCN(C(=O)C2CC2)CC1 | -3.6*
COc1ccc(C#Cc2ccc([C@@H]3[C@@H](CO)N4C(=O)CN(C(=O)c5ccncc5)C[C@@H]34)cc2)cc1 | 0.51
N#C[C@H]1[C@H](c2ccccc2C2=CCCCC2)[C@@H](CO)N1C(=O)C1CCOCC1 | 3.5
COCC#Cc1ccc([C@@H]2[C@@H](CO)N3C(=O)CN(C(=O)c4ccncc4)C[C@H]23)cc1 | -0.44
COCC(=O)NC[C@@H]1[C@H](c2ccccc2)[C@@H](CO)N1C(=O)c1ccccc1 | 0.041
COc1cccc(-c2ccc([C@H]3[C@H](C#N)N(C(=O)Cc4ccncc4)[C@H]3CO)cc2)c1 | -2.7
O=C(C1CCCCC1)N1CC(=O)N2[C@@H](CO)[C@H](c3ccc(C#Cc4cccc(F)c4)cc3)[C@@H]2C1 | 0.21
Cc1ccc(OC(=O)N(C)C[C@@H]2OCc3ccccc3-c3ccccc3C(=O)N([C@@H](C)CO)C[C@H]2C)cc1 | 0.34
O=C1N[C@@H](Cc2ccccc2)COCc2cn(nn2)CC[C@@H]1Cc1cccc(F)c1 | 0.9
O=C(C1CC1)N1CC(=O)N2[C@@H](CO)[C@H](c3ccc(-c4ccccc4F)cc3)[C@@H]2C1 | 0.71
CC(=O)N(C[C@H]1N[C@H](CO)[C@@H]1c1ccc(-c2ccc(F)cc2)cc1)C(C)C | 2
Cn1cnc(S(=O)(=O)N2CCCCN3[C@@H](CO)[C@@H](c4ccc(-c5cccc(F)c5)cc4)[C@@H]3C2)c1 | -4.6*
CCCC#Cc1ccc([C@@H]2[C@H]3CN(CCC)CCCCN3[C@H]2CO)cc1 | -1
CCCC#Cc1ccc([C@@H]2[C@H](CO)N3C(=O)CN(C(=O)c4cccnc4)C[C@@H]23)cc1 | 0.55
O=C(CC1CC1)N1CC(=O)N2[C@H](C1)[C@@H](c1ccc(/C=C/c3ccccc3)cc1)[C@@H]2CO | -2
COc1ccccc1-c1ccc(C2[C@H]3CNC[C@@H]2N3Cc2cc(-c3ccccc3)on2)cc1 (some centres not stated) | -1.1
SMILES | IDE exosite inh
O=C(c1cccc(F)c1)N1CC(=O)N2[C@H](CO)[C@@H](c3ccc(/C=C/c4ccccc4)cc3)[C@H]2C1 | -0.62
COc1cccc(NC(=O)N2C[C@@H](O)COC[C@H]3O[C@H](CC(=O)N(C)C)CC[C@@H]32)c1 | 1.5
CCN(C[C@@H]1[C@@H](c2ccccc2)[C@H](CO)N1Cc1cccnc1)C(C)=O | 0.84
N#C[C@@H]1[C@@H](c2ccc(C3=CCCCC3)cc2)[C@H](CO)N1S(=O)(=O)c1cccc(F)c1 | 2.3
CN(C)C(=O)c1cccc(-c2ccc(C3[C@@H]4CN(Cc5nccs5)C[C@H]3N4)cc2)c1 (some centres not stated) | -3.2*!
COc1cccc(S(=O)(=O)N[C@H]2CC[C@H](CC(=O)NC3Cc4ccccc4C3)O[C@@H]2CO)c1 | -0.84
O=C(c1ccc(F)cc1)N1CC(=O)N2[C@H](CO)[C@H](c3ccc(C#CCC4CCCC4)cc3)[C@@H]2C1 | -0.91
CN1c2ccc(-c3ccccc3)cc2[C@@H]2[C@@H](CCN2C(=O)NC2CCCCC2)[C@H]1CO | 2.4
OC[C@H]1[C@H](c2ccc(C#Cc3ccccc3F)cc2)[C@H]2CN(CC3CCOCC3)CCCCN21 | -0.28
COc1ccc(C#Cc2ccc([C@H]3[C@H](CO)N4CCCCN(Cc5ccncc5)C[C@@H]34)cc2)cc1 | 1.8
O=C(NC1CCCC1)N1CC(=O)N2[C@@H](CO)[C@@H](c3ccc(-c4cccnc4)cc3)[C@@H]2C1 | 1.3
C/C=C/c1ccc([C@@H]2[C@@H](CO)N3C(=O)CN(C(=O)c4ccccc4)C[C@H]23)cc1 | 0.25
COc1ccc(S(=O)(=O)Nc2ccc3c(c2)[C@@H]2C[C@@H](CC(=O)N(C)C)O[C@H](CO)[C@@H]2O3)cc1 | -0.96
CCc1csc(N2[C@@H](C#N)[C@@H](c3ccc(C4=CCCC4)cc3)[C@@H]2CO)n1 | 2.6
O=C1CNC[C@@H]2[C@H](c3ccc(C#CC4CCCC4)cc3)[C@@H](CO)N12 | 3.7
COc1ccccc1CN1[C@H](CO)[C@H]2c3ccccc3N(C(=O)c3cccnc3)C[C@H]21 | -0.58
O=C(c1cccnc1)N1CC(=O)N2[C@@H](CO)[C@H](c3ccc(-c4cccnc4)cc3)[C@@H]2C1 | -0.79
O=C(N[C@@H]1CC[C@H](CCNS(=O)(=O)c2ccc(F)cc2)O[C@H]1CO)C1CCC1 | 0.92
CCC(=O)N1[C@H](CO)[C@@H](c2ccccc2)[C@@H]1CNC(=O)CN1CCOCC1 | 2.2
CCC(=O)N1CC(=O)N2[C@H](CO)[C@H](c3ccc(C#CC4CCCCC4)cc3)[C@H]2C1 | 1.1
O=C(CC1CC1)N1CC(=O)N2[C@@H](CO)[C@H](c3ccc(/C=C/c4ccccc4)cc3)[C@@H]2C1 | -5*
O=C(Nc1ccc(F)cc1)N1[C@@H]2CNC[C@H]1C2c1ccc(-c2cccnc2)cc1 (some centres not stated) | -0.059
Cc1ccccc1-c1ccc([C@@H]2[C@@H](CO)N3CCCCN(C(=O)Nc4ccc(F)cc4)C[C@@H]23)cc1 | 0.29
O=C(NC1CCCC1)N1CC(=O)N2[C@H](CO)[C@H](c3ccc(-c4ccc(F)cc4)cc3)[C@@H]2C1 | 3.7
CCc1cnc(N2[C@H](C#N)[C@H](c3ccc(-c4cccc(F)c4)cc3)[C@H]2CO)s1 | -2.1
SMILES | IDE exosite inh
OC[C@@H]1[C@H](c2ccc(C#Cc3ccccc3F)cc2)[C@@H]2CN(Cc3cncnc3)CCCCN12 | -3.5*
COc1ccccc1C#Cc1ccc([C@@H]2[C@H](C#N)N(C(=O)C3CCCCC3)[C@H]2CO)cc1 | -6.6*
O=C(c1ccccn1)N1CC(=O)N2[C@H](C1)[C@@H](c1ccc(-c3cccc(F)c3)cc1)[C@@H]2CO | -7.7*
CCCNC(=O)N1CC(=O)N2[C@@H](CO)[C@H](c3ccc(-c4ccc(F)cc4)cc3)[C@@H]2C1 | -2.7
CCC(=O)N1CCCCN2[C@@H](CO)[C@@H](c3ccc(C#Cc4cccnc4)cc3)[C@@H]2C1 | -3.1*
CCCC#Cc1ccc([C@@H]2[C@H]3CN(CC4CCOCC4)CCCCN3[C@H]2CO)cc1 | 2
CN(C)CC(=O)N1CCCCN2[C@H](CO)[C@H](c3ccc(-c4ccccc4)cc3)[C@@H]2C1 | 2.3
Cn1cnc(S(=O)(=O)N2CCCCN3[C@H](C2)[C@H](c2ccc(-c4ccc(F)cc4)cc2)[C@@H]3CO)c1 | 2.9
Cc1ccccc1-c1ccc([C@@H]2[C@@H](CO)N3C(=O)CN(C(=O)c4ccncc4)C[C@H]23)cc1 | -2.3
